# Sampled rows, rich in hits. Any-hit rate of the full collection: about 4.4%.
# TRHR PAM: allosteric enhancers of human TRH receptor; P34981; TRHR cells, fluo-8 calcium fluorescence, EC20 TRH enhancement; enhancement, % at 2 µM; 0.66% of 360,000 active; AID 493056; in the data active = enhancement above about 30%; also: 0% is about no effect
# Target sequence (P34981 whole entry, looked up): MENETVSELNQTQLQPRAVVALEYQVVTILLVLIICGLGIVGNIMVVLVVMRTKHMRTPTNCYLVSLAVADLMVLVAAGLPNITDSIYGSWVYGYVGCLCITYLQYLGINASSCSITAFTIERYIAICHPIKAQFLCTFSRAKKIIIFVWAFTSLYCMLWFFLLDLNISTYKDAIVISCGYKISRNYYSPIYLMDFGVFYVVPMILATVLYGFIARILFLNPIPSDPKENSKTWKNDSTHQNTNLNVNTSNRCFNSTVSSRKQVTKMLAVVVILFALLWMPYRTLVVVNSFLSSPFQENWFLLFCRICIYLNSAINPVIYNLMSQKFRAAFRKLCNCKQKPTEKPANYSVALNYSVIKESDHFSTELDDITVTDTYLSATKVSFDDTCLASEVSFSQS
#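 TRHR-expressing cells loaded with fluo-8 calcium dye were read kinetically (ex 480/em 530) during compound addition, then stimulated with an EC20 of TRH (10 nM final). Enhancement of the Gq-mediated intracellular calcium response was scored.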
# TRHR ag: agonists of human TRH receptor | 0.18% of 360,000 active | activation, % at 2 µM | AID 493084 | TRHR cells, calcium flux fluo-8, FDSS agonist mode | P34981; also: 0% is about no effect
#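 Steps: seed TRHR cells overnight; add fluo-8 no-wash Ca dye, RT 30 min–1.5 h; record 10 s baseline; pin-transfer compounds; monitor fluorescence 1 cycle/s for the agonist window. Calcium increases flag candidate agonists.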
# D1 antag: human D1 dopamine receptor antagonism; activity change, negative = inhibition, % at 10 µM; 3.2% of 360,000 active; P21728; HEK293 TREx D1 cells, calcium flux, dopamine EC80; hits give low values; in the data active = activity change below about -30%; also: % is scaled to controls: 0 for no effect and ±100 for the full control effect
#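 Tetracycline-induced HEK293 Trex D1 cells, force-coupled to calcium, dye-loaded; compounds added and read 180 s, then EC80 dopamine added and calcium flux tracked kinetically another 180 s.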
# D1 ag: agonists of human D1 dopamine receptor; AID 504660; 1% of 360,000 active; P21728; HEK293 T-REx D1 cells, calcium flux, agonist mode; activation, % at 2 µM; also: 0% is about no effect
#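 Inducible HEK293 T-REx D1 cells, force-coupled to calcium signalling, were plated at 4000 cells/well with tetracycline and held overnight at 30 C. After no-wash calcium dye loading, compound-evoked calcium rise over 180 s flagged agonists.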
# D1 PAM: enhances dopamine response at the human D1 receptor; 0.036% of 360,000 active; P21728; HEK293 TREx D1 cells, calcium flux, dopamine EC20 potentiation; potentiation, % at 10 µM; in the data active = potentiation above about 30%; also: 0% is about no effect
# USP1-UAF1 inh: inhibitors of human USP1/UAF1 deubiquitinase | 0.23% of 390,000 active | Potency, µM (doses to about 57.1 µM), for the others: at the highest dose activity change, negative = inhibition, actives largely listed as inhibitors | recombinant USP1/UAF1, Ub-Rhodamine cleavage fluorescence | O94782; active = well fitted inhibition curve with a large enough effect; also: potency is read from the fitted curve at half-maximal effect; % is scaled to controls: 0 for no effect and ±100 for the full control effect; nearly all actives have a fitted effect of over 60% in size
#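 USP1/UAF1 complex at 1 nM was preincubated with compound for 15 min at room temperature, then Ub-Rho substrate (150nM final) was added. Fluorescence (480/540 nm) was read kinetically, 6 reads every 60 seconds.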
# * hit, by the source's call; ? = inconclusive; · = not tested or not shown; ! = not active in a repeat. Rule as the data show it, unless noted: active = activation above about 30%; inactive = the rest.
SMILES,TRHR PAM,TRHR ag,D1 antag,D1 ag,D1 PAM,USP1-UAF1 inh
Cc1ccc(C(=O)Nc2ccc(N3CCOCC3)cc2N2CCOCC2)cc1,0,0,-69*,2,-19,-18%
CN(C)CCC(=O)N1c2ccccc2Sc2ccc(C(F)(F)F)cc21,0,2,-15,5,-4,-15%
CCc1ccc(NC(=O)CSC2=Nc3ccccc3C3=NC(CCC(=O)NCc4ccco4)C(=O)N23)cc1 (configuration not stated),-11,0,4,3,-3,?
COc1cc(/C=N/NS(=O)(=O)c2ccc(C)c([N+](=O)[O-])c2)cc([N+](=O)[O-])c1O,-1,0,-1,-1,-4,-18%
Cc1cc(SCC(=O)OCC(=O)NCc2ccc3c(c2)OCO3)c(C)cc1Br,3,1,-38*,14,-2,-19%
C=CCn1cc(C(=O)c2cc(Br)ccc2O)cc(C#N)c1=O,1,1,-21,9,-3,-7%
C=CCn1c(SCCCCCC)nc(O)cc1=O,-1,2,5,6,-3,-11%
COC(=O)c1ccc(Cn2nnc3c(=O)[nH]c(C4CCCN(S(=O)(=O)c5ccccc5Cl)C4)nc32)cc1 (configuration not stated),30*!,1,4,1,6,-31%
Cc1cc(C)n(-c2nc3ccccc3nc2N2CCN(C(=O)c3ccc(Cl)cc3)CC2)n1,30*,-1,4,1,5,-2%
COc1cc(OC)cc(C(=O)NC2CCCN(Cc3ccc(Cl)cc3)C2)c1 (configuration not stated),2,0,-4,1,-1,-5%
COc1ccc(CCC(C)NCc2ccc(Cl)c(Cl)c2)cc1 (configuration not stated),4,0,4,32*,-2,-20%
CCCCc1cc(=O)oc2cc(C)c3c(C)coc3c12,-5,1,-5,4,0,-13%
COC1=C(Br)C(=O)c2ncccc2C1=O,·,·,·,·,·,0.89µM*
COc1ccc2c3c(cccc13)C(=O)N(O)C2=O,5,0,18,2,2,3%
CCc1ccccc1NC(=O)CSc1ncc2c(n1)-c1cc(Cl)ccc1N(Cc1ccccc1)S2(=O)=O,-2,1,-50*,1,1,-6%
Cc1noc(C)c1COc1ccccc1C(=O)N(C)Cc1ccc(C(C)(C)C)cc1,-9,2,-36*,13,-11,-22%
COc1ccc(S(=O)(=O)NCc2cn3c(C)csc3n2)cc1F,-2,0,-49*,3,-2,-26%
Cc1cc(Cl)cc(Cl)c1OCCOCCN(C)C,3,1,-5,4,-5,-12%
COCCCN(C(=O)c1ccco1)c1nc(-c2cc(OC)ccc2OC)cs1,-1,0,-41*,6,5,-17%
Cc1ccc(CC2CC(=O)N(CCc3ccc4c(c3)OCO4)C2=O)cc1 (configuration not stated),1,0,-31*,1,-2,-22%
Cc1cc(C)n(CC(C)Nc2nc3nonc3nc2N2CCCCC2)n1 (configuration not stated),-5,-1,-9,0,0,-16%
Cc1ccc(NC(=O)Cn2c(=O)c3ccc(Cl)cc3n3nncc23)cc1,-4,1,3,1,3,-22%
OC(CNC1CCCCCC1)COc1cccc2ccccc12 (configuration not stated),5,1,-15,45*,0,-19%
O=C1CS/C(=N/N=C2CCCC2)N1,0,0,-48*,4,5,-5%
Cc1cccc(N(CC(=O)Nc2ccccc2C(F)(F)F)S(=O)(=O)c2ccccc2)c1C,3,-1,-6,-3,1,-16%

# Screening results (PubChem BioAssay)
